Reference: PubChem BioAssay (Tox21)
Several values for one entry are separate records, joined by “and”; a condition that tells them apart may be missing. Equal entries are not always repeated. Results filed as inconclusive are left out. Some structures have more than one record in an assay (separate samples or runs), and their calls can disagree. Activity calls are given as the source filed them. Unless noted, calls follow the shape of the dose curve; as a rule, active = well fitted curve in the direction sought with a large enough effect in the repeat runs; inconclusive = weak or mixed curves; inactive = no such curve, though single readings can be large; an effect the other way counts as inactive or inconclusive.

Tests used:
[1] = qHTS assay to identify small molecule agonists of the peroxisome proliferator-activated receptor delta (PPARd) signaling pathway - cell viability counter screen (AID 743211); also: nearly all actives have a fitted effect of over 55% in size
How it was run: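 Luminescent ATP viability assay (CellTiter-Glo, 30 min RT) in UAS-bla HEK293H cells carrying the PPAR delta reporter construct, 3000 cells/well, after a 17 h compound treatment at 37 C.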

[2] = biological target: Peroxisome proliferator-activated receptor delta (Homo sapiens) (UniProt Q03181); assay: qHTS assay to identify small molecule agonists of the peroxisome proliferator-activated receptor delta (PPARd) signaling pathway (AID 743212; calls by dose curve)
How it was run: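 Tox21 library screened in GeneBLAzer PPARd UAS-bla HEK293H cells. After compound treatment at 37 C, a FRET-based beta-lactamase substrate was applied for 2 h and fluorescence recorded.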

[3] = qHTS assay to identify small molecule antagonists of the peroxisome proliferator-activated receptor delta (PPARd) signaling pathway - cell viability counter screen (AID 743213); also: nearly all actives have a fitted effect of over 50% in size
How it was run: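 Luminescence from CellTiter-Glo, added after the bla read and incubated 30 min at room temperature, gives viability of HEK293H PPARd-bla cells exposed to compounds for 17 h at 37 C with 300 nM L165041.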

[4] = biological target: Peroxisome proliferator-activated receptor delta (Homo sapiens) (UniProt Q03181); assay: qHTS assay to identify small molecule antagonists of the peroxisome proliferator-activated receptor delta (PPARd) signaling pathway (AID 743215; active = well fitted inhibition curve with a large enough effect in the signal ratio in the repeat runs, not every such curve was filed as active; the % refers to the signal ratio;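 also: cells stimulated with agonist L165041 at 300 nM final during compound exposure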; also: potency is read from the fitted curve at half-maximal effect)
How it was run: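 Screen format: qHTS, antagonist mode. HEK293H PPARd-bla cells received compound and 300 nM L165041 (final), 17 h, 37 C. Beta-lactamase detected via FRET substrate fluorescence, 2 h, room temperature.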

[5] = qHTS assay to identify small molecule agonists of the farnesoid-X-receptor (FXR) signaling pathway - cell viability counter screen (AID 743218); also: nearly all actives have a fitted effect of over 45% in size
How it was run: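 Same-well cytotoxicity check on FXR-UAS-bla HEK 293T cells: 5 h attachment, 16 h compound at 37 C, CellTiter-Glo luminescence read at room temperature after 30 min.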

[6] = qHTS assay to identify small molecule antagonists of the farnesoid-X-receptor (FXR) signaling pathway - cell viability counter screen (AID 743221; active = well fitted cell-killing curve with a large enough effect in the repeat runs, not every such curve was filed as active; also: nearly all actives have a fitted effect of over 50% in size)
How it was run: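 In GeneBLAzer FXR-UAS-bla HEK 293T cells stimulated with 50 uM chenodeoxycholic acid (final), compounds acted for 16 h at 37 C. Viability was assessed afterwards by CellTiter-Glo luminescence.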

[7] = biological target: Vitamin D3 receptor (Homo sapiens) (UniProt P11473); assay: qHTS assay to identify small molecule agonists of the vitamin D receptor (VDR) signaling pathway (AID 743222; calls by dose curve)
How it was run: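 Using LiveBLAzer B/G FRET detection, agonism was scored in VDR-bla cells exposed overnight (16 h, 37C) to DMSO-dissolved compounds; substrate incubation was 2 h at room temperature.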

[8] = biological target: Vitamin D3 receptor (Homo sapiens) (UniProt P11473); assay: qHTS assay to identify small molecule antagonists of the vitamin D receptor (VDR) signaling pathway (AID 743223; active = well fitted inhibition curve with a large enough effect in the signal ratio in the repeat runs, not every such curve was filed as active; the % refers to the signal ratio)
How it was run: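 Agonist 1alpha,25-dihydroxyvitamin D3 (3 nM in well) was added with each compound to VDR-bla cells preincubated 4 h. Cells stood 16 h at 37C, then FRET substrate 2 h at room temperature; fluorescence intensity recorded.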

[9] = qHTS assay to identify small molecule agonists of the vitamin D receptor (VDR) signaling pathway - cell viability counter screen (AID 743224); also: nearly all actives have a fitted effect of over 50% in size; also: potency is read from the fitted curve at half-maximal effect
How it was run: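 Counter screen for cytotoxicity: VDR-bla cells at 2,000 cells/well, 16 h compound exposure, then CellTiter-Glo luminescence after the beta-lactamase measurement.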

[10] = qHTS assay to identify small molecule agonists of the NFkB signaling pathway (AID 1159509; active = well fitted curve in the direction sought with a large enough effect in the signal ratio in the repeat runs, not every such curve was filed as active; the % refers to the signal ratio; also: series mostly up to about 61 µM)
How it was run: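 Pathway activation was measured in ME-180 cells stably expressing beta-lactamase under NF-kB response element control. Substrate cleavage was read as the 460/530 nm emission shift after 5 hr compound incubation.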

[11] = qHTS assay to identify small molecule agonists of the NFkB signaling pathway - cell viability counter screen (AID 1159515; calls by dose curve; also: series mostly up to about 61 µM; nearly all actives have a fitted effect of over 55% in size)
How it was run: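 Counter screen run alongside the NFkB-bla agonist assay: ME-180 reporter cells exposed to compounds for 5 hr, then lysed with CellTiter-Glo in the same wells. Luminescence, read after 30 min, reflects viable cells.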

[12] = qHTS assay to identify small molecule agonists of the endoplasmic reticulum stress response signaling pathway (AID 1159516; active = well fitted activation curve with a large enough effect in the signal ratio in the repeat runs, not every such curve was filed as active; the % refers to the signal ratio)
How it was run: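 For this screen, HeLa cells stably carrying beta-lactamase under the ER stress response element received test compounds, positive controls or DMSO for 5 hr at 37 C; B/G FRET substrate was then added and dual-wavelength emission recorded.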

[13] = qHTS assay to identify small molecule agonists of the endoplasmic reticulum stress response signaling pathway - cell viability counter screen (AID 1159517; calls by dose curve; also: series mostly up to about 61 µM; nearly all actives have a fitted effect of over 50% in size)
How it was run: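 In parallel with the ESRE reporter read, cytotoxicity was scored by CellTiter-Glo luminescence (30 min, room temperature) on HeLa ESRE-bla cells dosed for 5 hr.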

[14] = qHTS assay to identify small molecule antagonists of the retinoid-related orphan receptor gamma (ROR-gamma) signaling pathway - cell viability counter screen (AID 1159520); also: nearly all actives have a fitted effect of over 50% in size
How it was run: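 Tet-on ROR gamma CHO cells were given compounds for 2 hr, then doxycycline hyclate at 1 uM final, and incubated 16 hr at 37 C. Viability was measured as ATP content by CellTiter-Glo luminescence.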

[15] = biological target: Nuclear receptor ROR-gamma (Homo sapiens) (UniProt P51449); assay: qHTS assay to identify small molecule antagonists of the retinoid-related orphan receptor gamma (ROR-gamma) signaling pathway (AID 1159521; also: nearly all actives have a fitted effect of over 50% in size; also: potency is read from the fitted curve at half-maximal effect)
How it was run: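 CHO cells expressing RORγ under a TET-on promoter, luciferase under RORE control. Dox 1 uM final, 16 h; compounds added 2 h prior. Luminescence decrease measured.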

[16] = qHTS assay to identify small molecule agonists of the AP-1 signaling pathway - cell viability counter screen (AID 1159525; calls by dose curve; also: nearly all actives have a fitted effect of over 55% in size)
How it was run: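 Same-well cytotoxicity counter screen of the Tox21 10K library in ME-180 cells. The readout is ATP-dependent luminescence after 5 h compound treatment. Data are normalised to DMSO and tetra n-octyl ammonium bromide controls.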

[17] = qHTS assay to identify small molecule agonists of the AP-1 signaling pathway (AID 1159526; calls by dose curve)
[18] = biological target: Bile acid receptor (Homo sapiens) (UniProt Q96RI1); assay: qHTS assay to identify small molecule antagonists of the farnesoid-X-receptor (FXR) signaling pathway (AID 743217; active = well fitted inhibition curve with a large enough effect in the signal ratio in the repeat runs, not every such curve was filed as active; the % refers to the signal ratio)
How it was run: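 Quantitative HTS, beta-lactamase reporter format: FXR-UAS-bla HEK 293T cells co-treated 16 h at 37 °C with compounds and 50 uM final chenodeoxycholic acid, then read by B/G FRET fluorescence.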

[19] = biological target: Bile acid receptor (Homo sapiens) (UniProt Q96RI1); assay: qHTS assay to identify small molecule agonists of the farnesoid-X-receptor (FXR) signaling pathway (AID 743220; active = well fitted activation curve with a large enough effect in the signal ratio in the repeat runs, not every such curve was filed as active; the % refers to the signal ratio)
How it was run: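 FXR-UAS-bla HEK 293T cells carrying a UAS-driven beta-lactamase reporter were plated for 5 h at 37C/5% CO2, then exposed to DMSO-dissolved Tox21 10K compounds for 16 h at 37C. A LiveBLAzer B/G FRET substrate was loaded for 2 h at room temperature before fluorescence reading.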

[20] = qHTS assay to identify small molecule antagonists of the vitamin D receptor (VDR) signaling pathway - cell viability counter screen (AID 743225); also: nearly all actives have a fitted effect of over 50% in size
How it was run: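 Luminescent cell viability (CellTiter-Glo) in VDR-bla HEK 293T cells after 16 h compound exposure at 37C in the presence of 3 nM final 1-alpha,25-dihydroxy vitamin D3.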

Measured: Potency

Bile acid receptor (Homo sapiens), sequence (Q96RI1 whole entry, looked up): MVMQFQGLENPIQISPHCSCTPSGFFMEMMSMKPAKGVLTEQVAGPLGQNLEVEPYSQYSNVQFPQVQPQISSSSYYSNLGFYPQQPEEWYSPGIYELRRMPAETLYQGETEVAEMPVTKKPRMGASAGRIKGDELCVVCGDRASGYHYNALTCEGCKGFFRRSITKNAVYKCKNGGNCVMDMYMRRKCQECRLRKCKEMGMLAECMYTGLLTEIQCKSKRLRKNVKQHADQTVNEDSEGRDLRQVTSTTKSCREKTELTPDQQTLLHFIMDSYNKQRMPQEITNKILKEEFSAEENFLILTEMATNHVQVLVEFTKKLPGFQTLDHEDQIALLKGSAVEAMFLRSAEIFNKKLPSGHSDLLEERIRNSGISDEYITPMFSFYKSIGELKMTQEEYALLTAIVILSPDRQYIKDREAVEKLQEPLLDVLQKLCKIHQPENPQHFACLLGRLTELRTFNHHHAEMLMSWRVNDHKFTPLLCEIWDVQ
Peroxisome proliferator-activated receptor delta (Homo sapiens), sequence (Q03181 whole entry, looked up): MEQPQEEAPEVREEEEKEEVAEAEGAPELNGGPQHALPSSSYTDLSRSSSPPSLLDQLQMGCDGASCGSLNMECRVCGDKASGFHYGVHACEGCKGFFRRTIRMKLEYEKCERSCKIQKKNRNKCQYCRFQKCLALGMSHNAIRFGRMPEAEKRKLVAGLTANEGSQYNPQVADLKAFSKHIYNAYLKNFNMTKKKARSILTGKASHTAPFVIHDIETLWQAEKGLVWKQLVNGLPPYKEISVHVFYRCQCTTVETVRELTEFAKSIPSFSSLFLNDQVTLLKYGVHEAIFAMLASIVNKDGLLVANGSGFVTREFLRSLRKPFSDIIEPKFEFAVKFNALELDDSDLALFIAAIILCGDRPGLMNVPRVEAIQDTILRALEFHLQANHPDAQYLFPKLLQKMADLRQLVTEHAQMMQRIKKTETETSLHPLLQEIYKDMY
Vitamin D3 receptor (Homo sapiens), sequence (P11473 whole entry, looked up): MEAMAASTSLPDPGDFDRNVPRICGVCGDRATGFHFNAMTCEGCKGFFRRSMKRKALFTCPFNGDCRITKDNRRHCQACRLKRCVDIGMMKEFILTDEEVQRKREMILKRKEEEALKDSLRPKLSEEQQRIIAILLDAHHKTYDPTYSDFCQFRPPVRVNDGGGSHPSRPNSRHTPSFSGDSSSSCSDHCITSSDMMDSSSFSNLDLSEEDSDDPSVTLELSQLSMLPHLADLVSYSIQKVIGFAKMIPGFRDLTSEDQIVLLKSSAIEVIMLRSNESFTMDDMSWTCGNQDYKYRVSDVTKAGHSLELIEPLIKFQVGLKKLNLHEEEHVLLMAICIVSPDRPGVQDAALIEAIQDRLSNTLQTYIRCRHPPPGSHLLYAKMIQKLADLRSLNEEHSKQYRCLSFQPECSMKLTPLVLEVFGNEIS

O=C(O)c1ccc(C(=O)O)cc1
not listed: [18] | [19] | [20]
inactive: all other assays above

C#C[C@]1(O)CC[C@H]2[C@@H]3CCC4=CC(=O)CC[C@@H]4[C@H]3CC[C@@]21C
active: [15] 30.6 µM
not listed: [7] | [8] | [18] | [19] | [20]
inactive: all other assays above

CC(=O)CC(=O)Nc1ccccc1
not listed: [15] | [20]
inactive: all other assays above

O=C(OCCOCCOC(=O)c1ccccc1)c1ccccc1
not listed: [20]
inactive: all other assays above

O=c1[nH]nnc2ccccc12
not listed: [15]
inactive: all other assays above

CC(C)(N)CO
not listed: [15]
inactive: all other assays above

CN(C)CCOCCN(C)C
not listed: [3]
inactive: all other assays above

CC1=CC(=O)NS(=O)(=O)O1
not listed: [2] | [4] | [20]
inactive: all other assays above

CCc1cccc(C)c1N
not listed: [18] | [19]
inactive: all other assays above

OCC(CO)(CBr)CBr
not listed: [7] | [8]
inactive: all other assays above

CC(O)COCC(C)O (stereo unspecified)
inactive: all assays above

ON=C1CCCCC1
inactive and 38.9 µM (active): [9]
inactive and 43.6 µM (active): [4]
not listed: [18] | [19]
inactive: all other assays above

CCCCCCCCCCCCCCCO
not listed: [20]
inactive: all other assays above

CCCC(C)=O
not listed: [7] | [8] | [20]
inactive: all other assays above

CC1CCC(C(C)C)C(O)C1 (stereo unspecified)
not listed: [15] | [20]
inactive: all other assays above
